# Test results reported in PubChem BioAssay AID1159580 (chemical genetic matrix, 2015).
# Screen size: about 5,500 compounds; about 2,000 (36%) were called active. Roughly 18% stayed inconclusive and do not appear here. The list shows a part of the results. Unmarked numbers belong to inactive results. No stated cut-off is given here; in the data, active means normalized growth mostly below about 0.91 (no sharp cut-off); inconclusive means no clear call, values can overlap the other calls; inactive means mostly above about 0.92.
# Experiment: chemical genetic growth profiling, strain panel (AID 1159580);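 further: tested at 20 µM; growth read once vehicle control cultures reached saturation at 30 °C; 1 = growth at the plate median or of vehicle wells; lower values mean less growth of the strain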
# Settings: growth OD
# [1] = S. cerevisiae deletion strains, locus YAL013W, strain DEP1, hits give low values
# [2] = S. cerevisiae deletion strains, locus YBR229C, strain ROT2, hits give low values
# [3] = S. cerevisiae deletion strains, locus YCL061C, strain MRC1, hits give low values
# [4] = S. cerevisiae deletion strains, locus YDL101C, strain DUN1, hits give low values
# [5] = S. cerevisiae deletion strains, locus YDL134C, strain PPH21, hits give low values
# [6] = S. cerevisiae deletion strains, locus YDR150W, strain NUM1, hits give low values
# [7] = S. cerevisiae deletion strains, locus YEL061C, strain CIN8, hits give low values
# [8] = S. cerevisiae deletion strains, locus YGR078C, strain PAC10, hits give low values
# [9] = S. cerevisiae deletion strains, locus YHR030C, strain SLT2, hits give low values
# [10] = S. cerevisiae deletion strains, locus YHR087W, strain rtc3, hits give low values
# [11] = S. cerevisiae deletion strains, locus YJR043C, strain POL32, hits give low values
# [12] = S. cerevisiae deletion strains, locus YJR075W, strain HOC1, hits give low values
# [13] = S. cerevisiae deletion strains, locus YLR039C, strain RIC1, hits give low values
# [14] = S. cerevisiae deletion strains, locus YLR058C, strain SHM2 (second series), hits give low values
# [15] = S. cerevisiae deletion strains, locus YLR085C, strain ARP6, hits give low values
# [16] = S. cerevisiae deletion strains, locus YLR262C, strain YPT6, hits give low values
# [17] = S. cerevisiae deletion strains, locus YML094W, strain GIM5, hits give low values
# [18] = S. cerevisiae deletion strains, locus YMR219W, strain ESC1, hits give low values
# [19] = S. cerevisiae deletion strains, locus YMR263W, strain SAP30, hits give low values
# [20] = S. cerevisiae deletion strains, locus YNL153C, strain GIM3, hits give low values
# [21] = S. cerevisiae deletion strains, locus YNL298W, strain CLA4 (second series), hits give low values
# [22] = S. cerevisiae deletion strains, locus YNL322C, strain KRE1, hits give low values
# [23] = S. cerevisiae deletion strains, locus YNR030W, strain Alg12, hits give low values
# [24] = S. cerevisiae deletion strains, locus YOL006C, strain TOP1, hits give low values
# [25] = S. cerevisiae deletion strains, locus YPL055C, strain LGE1, hits give low values
# [26] = S. cerevisiae deletion strains, locus YPL241C, strain CIN2, hits give low values
# [27] = S. cerevisiae deletion strains, locus YPR135W, strain CTF4, hits give low values
# [28] = S. cerevisiae strains, strain wild type, hits give low values
# [29] = S. cerevisiae deletion strains, locus YKL190W, strain CNB1, hits give low values
smiles,measurement,setting,value
Cn1c(SCC(=O)N2CCOCC2)nnc1-c1ccc2ncccc2c1,normalized growth,[1],0.996
same,normalized growth,[2],1.01
same,normalized growth,[3],1.02
same,normalized growth,[4],1.03
same,normalized growth,[5],0.963
same,normalized growth,[6],0.929
same,normalized growth,[7],1.03
same,normalized growth,[8],1.02
same,normalized growth,[9],1.08
same,normalized growth,[10],1.01
same,normalized growth,[11],1.01
same,normalized growth,[12],1.03
same,normalized growth,[13],0.971
same,normalized growth,[14],0.995
same,normalized growth,[15],1.1
same,normalized growth,[16],0.942
same,normalized growth,[17],1.06
same,normalized growth,[18],1
same,normalized growth,[19],1
same,normalized growth,[20],1
same,normalized growth,[21],1.03
same,normalized growth,[22],0.992
same,normalized growth,[23],1.03
same,normalized growth,[24],1.03
same,normalized growth,[25],1.04
same,normalized growth,[26],1.05
same,normalized growth,[27],1.03
same,normalized growth,[28],0.984
Cn1c(SCc2ccccc2)nnc1-c1ccc2ncccc2c1,normalized growth,[1],1
same,normalized growth,[2],0.997
same,normalized growth,[3],1.01
same,normalized growth,[4],0.986
same,normalized growth,[5],1.01
same,normalized growth,[6],0.902
same,normalized growth,[7],0.987
same,normalized growth,[8],1
same,normalized growth,[9],1.18
same,normalized growth,[10],0.999
same,normalized growth,[11],0.997
same,normalized growth,[12],0.991
same,normalized growth,[29],0.994
same,normalized growth,[13],1.1
same,normalized growth,[14],0.997
same,normalized growth,[15],1.05
same,normalized growth,[16],1.1
same,normalized growth,[17],1.01
same,normalized growth,[18],0.999
same,normalized growth,[19],0.989
same,normalized growth,"S. cerevisiae deletion strains, locus YMR307W, strain GAS1, hits give low values",1.41 [resistant] (active)
same,normalized growth,[20],0.997
same,normalized growth,[21],1.07
same,normalized growth,[22],0.992
same,normalized growth,[23],1.02
same,normalized growth,[24],1.01
same,normalized growth,[25],0.99
same,normalized growth,[26],1.02
same,normalized growth,[27],1.08
CCOC(=O)c1cnc2n(c1=O)CCS2,normalized growth,[1],1.02
same,normalized growth,[2],0.997
same,normalized growth,[4],1.05
same,normalized growth,[6],0.965
same,normalized growth,[7],1.04
same,normalized growth,[8],1.04
same,normalized growth,[9],1.1
same,normalized growth,[10],1.02
same,normalized growth,[11],0.999
same,normalized growth,[12],1.01
same,normalized growth,[29],0.996
same,normalized growth,[13],0.99
same,normalized growth,[14],0.995
same,normalized growth,[15],1.06
same,normalized growth,[16],0.996
same,normalized growth,[17],1.13 [resistant] (active)
same,normalized growth,[18],0.999
same,normalized growth,[19],1
same,normalized growth,"S. cerevisiae deletion strains, locus YNL128W, strain TEP1, hits give low values",0.997
same,normalized growth,[20],1.02
same,normalized growth,[21],1.03
same,normalized growth,[22],1.01
same,normalized growth,[23],1.08
same,normalized growth,[24],1.07
same,normalized growth,[25],0.987
same,normalized growth,[26],1.01
same,normalized growth,[27],1.12
same,normalized growth,[28],0.975
